This note sets out measurements from PubChem BioAssay.

Assay [1] deals with Albumin (Bos taurus) (UniProt P02769). Put plainly: compounds binding labelled BSA control protein – biochemical, small-molecule microarray, Alexa647 label, 635/667 nm fluorescence, artefact control for SMM control protein annotation, profiling panel (AID 1118).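 Note: score merges 667 nm emission intensity and signal-to-noise per printed compound spot.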 To be noted: BSA-A647 binding, fluorescence 635 nm, higher = more signal.
Assay [2] can be described thus: probe aXIP binding to arrayed compounds – biochemical, NeuroSMM set, 635/667 nm fluorescence, primary screen (AID 1119).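 Note: probe is the protein aXip251-270 applied at 1 µg/mL to compound-printed slides; binding of probe to printed compounds measured as 667 nm fluorescence plus signal to noise.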 To be noted: small-molecule microarray, higher = more signal, called active from +8 up or from −8 down.
Assay [3] can be described thus: probe aNOTCH3 binding on compound microarray – biochemical, small-molecule microarray, 635/667 nm fluorescence, primary screen (AID 1120).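 Note: probe is a biotin-tagged antibody raised against NOTCH3 rather than NOTCH3 protein; score merges spot fluorescence near 667 nm with spot signal to noise.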 To be noted: higher = more signal.
Assay [4] is described as follows: probe aNOTCH2 binding on compound microarray – biochemical, small-molecule microarray, 635/667 nm fluorescence, primary screen (AID 1121).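 Note: score merges feature fluorescence read at 667 nm with its signal to noise.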 To be noted: higher = more signal.
In assay [5] the target is Carbonic anhydrase 2 (Homo sapiens) (UniProt P00918). Put plainly: compounds binding carbonic anhydrase 2 – biochemical, small-molecule microarray, Alexa647-labelled CAII, profiling panel (AID 1122). The conditions noted are these: CAII-A647 binding fluorescence, higher = more signal.
Assay [6] is described as follows: COS7 lysate on small-molecule microarray, probe aHis, 635 nm (AID 1123).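 Note: z-score combines 667nm fluorescence intensity with signal-to-noise per printed compound spot.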 To be noted: COS7 cell lysate, fluorescence, higher = more signal.
The nature of assay [7]: probe aLAP1 signal on lysate-treated microarray – cell lysate, small-molecule microarray, COS7 lysate, primary screen (AID 1124).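 Note: lysate comes from COS7 cells expressing LAP1 and is applied at 0.3 µg/mL; score merges spot fluorescence near 667 nm with signal-to-noise over triplicate slides.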 The conditions noted are these: probe aLAP1, fluorescence, higher = more signal.
In assay [8] the test system is Sam68 (KHDRBS1). Put plainly: compounds binding KHDRBS1 protein – biochemical, small-molecule microarray, 635 nm fluorescence, primary screen (AID 1125).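 Note: score merges 667 nm channel intensity with signal to noise over triplicate slides.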 To be noted: higher = more signal.
The subject of assay [9] is Chordin-like protein 2 (CHRDL2). The assay is described as follows: compounds binding chordin-like 2 – biochemical, small-molecule microarray, 635 nm fluorescence, primary screen (AID 1126).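 Note: printed compound slides probed with Chrdl2 protein at 4 µg/mL for 1 h at 4 C; score merges 667 nm emission intensity with signal to noise over three replicate slides.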 To be noted: fluorescence 635 nm, higher = more signal.
Assay [10] deals with Concanavalin-A (Canavalia ensiformis) (UniProt P02866). The assay is described as follows: compounds binding concanavalin A lectin – biochemical, small-molecule microarray, Alexa647 label, 635 nm, artefact control for SMM control protein annotation, primary screen (AID 1127).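 Note: z combines 667 nm emission intensity with signal-to-noise across three replicate slides.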 To be noted: ConA-A647 binding fluorescence, higher = more signal.

Activity calls are given as the source filed them.

Chain of Concanavalin-A (Canavalia ensiformis) (P02866 whole entry, looked up): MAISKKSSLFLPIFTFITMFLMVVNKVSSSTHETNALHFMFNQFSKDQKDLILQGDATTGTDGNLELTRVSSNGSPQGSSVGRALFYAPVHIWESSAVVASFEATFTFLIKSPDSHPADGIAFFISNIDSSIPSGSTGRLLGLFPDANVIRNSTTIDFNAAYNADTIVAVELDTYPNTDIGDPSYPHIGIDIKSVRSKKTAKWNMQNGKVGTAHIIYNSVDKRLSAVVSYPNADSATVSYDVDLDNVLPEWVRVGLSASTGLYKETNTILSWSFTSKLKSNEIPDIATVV
Chain of Albumin (Bos taurus) (P02769 whole entry, looked up): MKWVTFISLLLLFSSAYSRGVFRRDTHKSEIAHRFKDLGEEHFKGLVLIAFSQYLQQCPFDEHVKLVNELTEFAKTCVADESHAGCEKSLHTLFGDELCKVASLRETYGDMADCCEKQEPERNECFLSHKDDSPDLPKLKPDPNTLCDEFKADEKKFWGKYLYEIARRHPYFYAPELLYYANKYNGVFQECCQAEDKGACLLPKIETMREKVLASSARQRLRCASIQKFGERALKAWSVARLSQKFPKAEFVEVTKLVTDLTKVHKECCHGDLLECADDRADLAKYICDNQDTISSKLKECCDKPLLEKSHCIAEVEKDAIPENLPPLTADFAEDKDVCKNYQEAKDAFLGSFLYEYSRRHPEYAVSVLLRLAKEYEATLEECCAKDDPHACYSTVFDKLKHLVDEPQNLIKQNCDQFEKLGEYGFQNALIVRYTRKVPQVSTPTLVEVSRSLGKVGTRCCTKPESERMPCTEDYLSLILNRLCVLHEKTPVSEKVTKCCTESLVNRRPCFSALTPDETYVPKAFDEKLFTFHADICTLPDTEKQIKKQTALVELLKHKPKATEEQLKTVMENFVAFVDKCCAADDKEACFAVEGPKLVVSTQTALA

As for `C=C(COC)C(=O)CC[C@@H](OC(C)=O)c1ccc(CO)o1`, the composite z-score in assay [1] is -0.0861; in [3], -0.0311; in [4] it was 0.169; in [5] it was 0.662; in [6], -0.137; in [7] it was -0.311. Moreover, the composite z-score in assay [8] was 0.298; in assay [9] it was 1.13; in assay [10], 0.0796. Further, in [2], the composite Z-score is 0.365 (inactive).

With `CCCCCCc1nc(-c2cc(C)c(OC)c(C)c2)cc2c1[Si](C(C)C)(C(C)C)OC2`, the composite z-score in [1] is -0.623; in assay [3], -0.0111; in assay [4], -0.113; in [5] it was 0.0878; in [6], -0.241; in assay [7] it was -0.0553. Moreover, the composite z-score in assay [8] was found to be 0.363; in assay [9], 0.119; in [10] it was 0.208. The composite Z-score in assay [2] is 0.244 (inactive).

In the case of `COC(=O)[C@@]1(Cc2ccc(OC)cc2)[C@H]2c3cc(C(=O)N4CCCC4)n(Cc4ccc(C)c(F)c4F)c3C[C@H]2CN1C(=O)c1ccccc1`, the composite z-score in assay [1] stood at 1.05; in assay [3] it was 0.538; in assay [4], 0.223; in [5] it was 0.744; in assay [6] it was 3.22; in assay [7] it was 0.345. Further, the composite z-score in [8] was 1.3; in [9], -0.596; in assay [10], 1.15. The composite Z-score in assay [2] is -0.572 (inactive).

`COc1cc(COC(C)=O)ccc1OC(C)=O`: the composite z-score in [1] is -0.0355; in [3], 0.397; in [4], -0.0304; in assay [5] it was -0.171; in assay [6], 0.279; in [7], -0.184. Also, the composite z-score in [8] was determined as 0.624; in [9] it was 0.558; in assay [10], 0.733. Further, the composite Z-score in assay [2] was -0.254 (inactive).

With `CCOC(=O)C[C@H]1[C@H](OC(=O)c2ccc(C(=O)c3ccccc3)cc2)[C@@H](NC(=O)c2ccccc2)c2cc(OCCCO)ccc2N1C(=O)Cc1ccc(OC)cc1`, the composite z-score in [1] was 0.346; in assay [3], 0.0242; in [4], -0.0624; in assay [5] it was 0.0172; in assay [6], 0.445; in [7] it was -0.171. Further, the composite z-score amounted to 0.226 in assay [8], 0.0542 in assay [9] and 0.163 in assay [10]. For the same compound, the composite Z-score in assay [2] is 0.713 (inactive).

Regarding `CC(=O)NCCCC[C@@H]1NC(=O)[C@H]2C[C@@H](C(=O)NCCCCCCNC(=O)CS)[C@@H](c3ccc(O)cc3)N2C1=O`, the composite z-score was -1.4 in assay [1]; -0.216 in assay [3]; -0.185 in [4]; 0.727 in assay [5]; 2.68 in assay [6]; 0.0073 in assay [7]. The composite z-score in assay [8] is 0.0719; in assay [9], -0.205; in assay [10], -0.366. Further, in assay [2], the composite Z-score is 0.239 (inactive).

As for `COC(=O)C(CC#Cc1ccc2c(c1)[C@]1(C(=O)N2)[C@H](c2ccc(OCCO)cc2)N2[C@H](c3ccccc3)[C@H](c3ccccc3)OC(=O)[C@H]2[C@@H]1C(=O)N1CCc2cc(OC)c(OC)cc2C1)C(=O)OC`, the composite z-score in assay [1] was 0.863; in assay [3], 0.407; in [4] it was -0.0326; in assay [5], 0.542; in assay [6], 2.04; in assay [7], 0.397. The composite z-score amounted to 1.31 in assay [8], 0.547 in [9] and 1.15 in [10]. Besides, the composite Z-score in [2] was -0.527 (inactive).

On to `C=C(CCCC)C(=O)CC[C@@H](OC(=O)c1ccccc1-c1ccccc1C(=O)O)c1ccc(OCCO)cc1`, for which the composite z-score in assay [1] is -0.873; in [3] it was -0.185; in assay [4] it was -0.125; in assay [5], 0.437; in assay [6], 0.121; in assay [7], -0.102. Besides, the composite z-score was 0.684 in [8], 0.876 in assay [9] and 0.829 in [10]. Moreover, the composite Z-score in assay [2] is 0.0426 (inactive).

As for `CCCc1cc2c(n1Cc1cc(F)cc(F)c1)C(C)C1CN(C(=O)c3ccccc3)C(C)(C(=O)OC)C21` (stereo not given), the composite z-score in assay [1] was 1; in assay [3], 0.272; in assay [4], 0.341; in assay [5], 0.633; in [6], 3.26; in [7] it was 1.07. The composite z-score was 1.22 in assay [8], -0.255 in [9] and 1.11 in assay [10]. In [2], the composite Z-score is 0.723 (inactive).

As to `COCCOC(=O)N1C(=O)[C@@]2(c3cc(C#CCC(C(=O)OC)C(=O)OC)ccc31)[C@H](C(=O)N1CCN(c3ncccn3)CC1)[C@H]1C(=O)O[C@H](c3ccccc3)[C@H](c3ccccc3)N1[C@@H]2c1ccccc1OCCO`, the composite z-score in assay [1] was -0.503; in assay [3] it was 0.176; in [4], -0.147; in assay [5] it was 0.347; in [6] it was 0.928; in assay [7], 0.698. The figures for the composite z-score in assay [8], in assay [9] and in assay [10] were 1.29, 1.09 and 1.13, respectively. The composite Z-score in assay [2] is -0.444 (inactive).

For `C=C[C@H](OC)[C@@H](OC(=O)Nc1ccc(OC)cc1)c1ccc(O)c(F)c1`, the composite z-score in assay [1] was -1.15; in assay [3] it was -0.333; in [4] it was -0.217; in assay [5], 0.562; in [6], 2.28; in assay [7], 0.953. The composite z-score was 0.96 in assay [8], -1.85 in assay [9] and -1.15 in [10]. Also, the composite Z-score in assay [2] is 0.111 (inactive).

For the compound `COC(=O)[C@@]1(Cc2ccccc2)N=C(c2ccc(OCCCO)cc2)O[C@H]1c1ccccc1`, the composite z-score in [1] was 0.103; in [3], -0.17; in [4] it was -0.0179; in assay [5], 0.624; in assay [6], 2.76; in [7], 1.07. Also, the composite z-score in [8] was -0.0634; in assay [9], 0.0607; in assay [10], 0.889. In addition, the composite Z-score in assay [2] was 0.216 (inactive).

`CC(C)NC(=O)[C@@H]1c2ccccc2C(=O)N(C2Cc3ccccc3C2)[C@H]1c1ccc(CO)cc1`: the composite z-score is 0.416 in [1]; -0.145 in [3]; -0.117 in assay [4]; 0.492 in [5]; 1.62 in assay [6]; 0.781 in [7]. For the same compound, the results for the composite z-score in assay [8], in assay [9] and in assay [10] were 0.983, -0.321 and 0.771, respectively. In addition, the composite Z-score in [2] is 0.392 (inactive).

On to `CC(C)C[C@@H]1NC(=O)[C@@H]2C[C@H](C(=O)NCc3ccc(F)cc3)[C@H](c3cccc(OCCO)c3)N2C1=O`, for which the composite z-score is -0.972 in assay [1]; -0.229 in assay [3]; -0.166 in assay [4]; 0.549 in [5]; 0.558 in assay [6]; 1.19 in [7]. The composite z-score is 0.72 in [8], 0.915 in assay [9] and 0.902 in assay [10]. In addition, the composite Z-score in assay [2] was 0.532 (inactive).
